# In all, about 310,000 compounds went through this assay and about 14,000 (4.5%) showed an effect of 50% or more. Effects have a minus sign here. Shown is part of a subset that was picked to be rich in strong results.
# Molecular target: human ether-à-go-go-related gene (hERG) potassium channel (human, UniProt Q12809)
# Assay: primary screen, population patch clamp on CHO cells stably expressing hERG; higher = less effect of the substance
# 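Further: peak tail current of the secondary pulse compared with the same well before compound.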
# Sequence of human ether-à-go-go-related gene (hERG) potassium channel (Q12809 whole entry, looked up): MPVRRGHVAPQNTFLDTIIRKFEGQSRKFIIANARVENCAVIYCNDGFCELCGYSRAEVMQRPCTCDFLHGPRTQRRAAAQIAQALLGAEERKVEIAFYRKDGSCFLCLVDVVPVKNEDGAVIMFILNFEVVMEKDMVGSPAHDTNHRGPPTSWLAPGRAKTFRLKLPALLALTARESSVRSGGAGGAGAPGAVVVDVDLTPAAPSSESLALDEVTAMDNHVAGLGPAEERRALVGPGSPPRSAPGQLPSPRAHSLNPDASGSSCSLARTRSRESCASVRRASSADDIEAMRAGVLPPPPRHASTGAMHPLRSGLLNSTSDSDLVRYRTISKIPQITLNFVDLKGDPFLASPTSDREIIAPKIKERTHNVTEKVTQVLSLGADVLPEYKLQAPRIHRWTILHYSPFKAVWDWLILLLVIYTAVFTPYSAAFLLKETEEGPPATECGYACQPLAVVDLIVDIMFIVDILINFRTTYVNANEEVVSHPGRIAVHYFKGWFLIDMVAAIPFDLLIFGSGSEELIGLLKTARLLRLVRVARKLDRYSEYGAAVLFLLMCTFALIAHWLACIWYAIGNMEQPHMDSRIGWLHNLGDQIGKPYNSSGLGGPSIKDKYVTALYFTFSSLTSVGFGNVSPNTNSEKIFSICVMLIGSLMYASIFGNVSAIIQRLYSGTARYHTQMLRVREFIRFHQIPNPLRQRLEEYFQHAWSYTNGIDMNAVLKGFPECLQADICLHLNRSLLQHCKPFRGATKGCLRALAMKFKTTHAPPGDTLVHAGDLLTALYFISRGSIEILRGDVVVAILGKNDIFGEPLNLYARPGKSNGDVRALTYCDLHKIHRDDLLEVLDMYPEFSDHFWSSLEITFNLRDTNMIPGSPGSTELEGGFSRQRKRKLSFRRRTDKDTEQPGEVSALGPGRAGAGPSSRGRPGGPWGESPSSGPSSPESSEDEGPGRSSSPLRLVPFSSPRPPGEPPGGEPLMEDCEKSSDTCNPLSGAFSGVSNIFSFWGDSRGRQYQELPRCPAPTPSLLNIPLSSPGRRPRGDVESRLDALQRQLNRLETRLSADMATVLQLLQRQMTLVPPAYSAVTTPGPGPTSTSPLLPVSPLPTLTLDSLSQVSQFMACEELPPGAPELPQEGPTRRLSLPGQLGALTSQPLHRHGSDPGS
row,Compound,"hERG current change (%, negative = inhibition) at 10uM [%]"
1,Cc1ccccc1N1CCN(S(=O)(=O)c2ccc3ccccc3c2)CC1,9.64
2,CCn1c(SCC(=O)Nc2nc(C)c(C)s2)nnc1-c1ccco1,-68.8
3,Cc1cccc(NC(=O)c2ccc(C)c(S(=O)(=O)N3CCCCC3)c2)n1,-36.7
4,NC(=O)CN(C/C=C/c1ccccc1)C/C=C/c1ccccc1,20.6
5,COc1nc2ccccc2nc1N1CCN(C)CC1,-23.9
6,Cn1ncc(Cl)c1C(=O)NNC(=O)Nc1cccc2ccccc12,7.09
7,CC(C)C(=O)Nc1cccc(NC(=S)NC(=O)c2ccccc2Cl)c1,-9.02
8,O=C(CN1CCCC1)Nc1ccccc1C(=O)c1ccccc1,-2.59
9,COc1ccc(C(=O)N2CCN(C3CCC(c4ccccc4)CC3)CC2)cc1OC (stereo not shown),-69.9
10,COc1ccc(COC(=O)c2c(C)nn(-c3ccccc3)c2Cl)cc1,4.32
11,COC(=O)c1ccc(OCC2c3cc(OC)c(OC)cc3CCN2C(=O)C2CC2)cc1 (stereo not shown),-56.3
12,CN(C)c1ccc(C(=S)N2CCN(c3ccc([N+](=O)[O-])cc3)CC2)cc1,-18.7
13,O=C1CN(C(=O)N[C@@H](Cc2ccccc2)C(=O)N[C@@H](Cc2ccccc2)C(=O)O)c2ccccc2N1,3.79
14,Cl.O=C(OC[C@@H]1CCCN2CCCC[C@H]12)c1cc2ccccc2oc1=O,-50.1
15,CCOC(=O)N1CCC(NS(=O)(=O)c2ccc3c(c2)oc(=O)n3C)CC1,1.74
16,Cc1ccc(SCC(=O)NCc2ccco2)cc1,3.39
17,CCc1ccc2ncc(S(=O)(=O)c3ccc(C)c(C)c3)c(N3CCCC3)c2c1,0.769
18,CCOc1cc(C(=O)Nc2ccc(S(=O)(=O)Nc3cc(C)on3)cc2)cc(OCC)c1OCC,-0.904
19,CN(C)CCN(C(=O)CCS(=O)(=O)c1ccccc1)c1nc2c(F)cccc2s1,13.6
20,O=C(COc1ccc(Cl)cc1)N1CCCC1,-7.47
21,COc1cccc(CNC(=O)C23CN(Cc4ccccc4)CC2C(c2ccc([N+](=O)[O-])cc2)=NO3)c1 (stereo not shown),-52.1
22,Br.CN1CCN(CC(=O)c2cc(C(C)(C)C)c(O)c(C(C)(C)C)c2)CC1,-13.3

row,Compound,"hERG current change (%, negative = inhibition) at 10uM [%]"
1,CCOC(=O)C1CSC(CC(=O)Nc2ccc(Cl)cc2)C(=O)N1 (stereo not shown),-14.9
2,COC(=O)c1ccc(NC(=O)CCc2nnc3ccc(NCc4ccco4)nn23)cc1,18.4
3,O=C(O)c1cccc(N2C(=O)c3cccc(Oc4ccc(Cl)cc4)c3C2=O)c1,16.2
4,Br.N=C1c2ccccc2CN1NC(=O)COc1ccc(Cl)cc1,-50.4
5,COc1cc2c(c(O)c1OC)-c1c(cc(OC)c(OC)c1OC)C[C@@H](C)[C@@H](C)C2,-78.6
6,O=C(c1ccco1)N1N=C(c2ccc3nccnc3c2)CC1c1ccccc1 (stereo not shown),-22.3
7,CC(C)c1ccc(NC2CCCN(C(=O)c3n[nH]c4c3CCC4)C2)cc1 (stereo not shown),5.38
8,CC(C)CC(=O)NCC(C)NC(=O)CC(C)C (stereo not shown),3.51
9,COC(=O)CSC1=C(C#N)C(c2ccccc2OC)C(C(=O)OC)C(=O)N1 (stereo not shown),15.6
10,COc1ccc(C2=NN(C(=O)CSc3nc(=O)n4ccc(C)cc4n3)C(c3ccc(C)cc3)C2)cc1 (stereo not shown),5.1
11,O=C(NCCCN1CCOCC1)c1ccc2ccccc2c1,-2.68
12,Cc1cc(C)n(C(=O)COc2c(C)cccc2C)n1,11
13,COc1ccccc1CNc1ncnc2c1cnn2-c1ccccc1,-12.1
14,O=C(Nc1cccc([N+](=O)[O-])c1)c1ccccc1,7.97
15,Cc1cc(C)n(C(=O)CNC(=O)c2ccco2)n1,11.9
16,Cn1c(=O)oc2cc(S(=O)(=O)NCCC(=O)Nc3ccc4c(c3)OCCO4)ccc21,2.4
17,Cc1c(N=Cc2ccc(-c3ccc(Cl)cc3)o2)c(=O)n(-c2ccccc2)n1C,-15.3
18,COCCN(C(=O)c1csnn1)C(C(=O)NC1CCCC1)c1ccccc1 (stereo not shown),3.23
19,O=C(CSc1ncn[nH]1)Nc1nc(-c2ccccc2)ns1,-7.44
20,Cc1cc(N(C)Cc2ccccc2)nc(-c2ccccc2)n1,-24.1
21,O=C(CCS(=O)(=O)c1cccc2nonc12)Nc1ccc(Br)cc1,7.91
22,COc1ccccc1NC(=O)CCCCCN1C(=O)c2cccc([N+](=O)[O-])c2C1=O,-39.2

row,Compound,"hERG current change (%, negative = inhibition) at 10uM [%]"
1,OC(CNCCC(c1ccccc1)c1ccccc1)COc1ccccc1 (stereo not shown),-71.4
2,Cc1noc(C(C)C)c1C(=O)Nc1ccc(-c2nnc3n2CCCCC3)cc1,-4.21
3,Cc1ccc(Cl)cc1N1CCN(C(=S)NCc2ccco2)CC1,37.1
4,CCCN(CCC)CCCNC(=O)CN1C(=O)CSc2ccc(S(=O)(=O)N3CCOCC3)cc21,20.2
5,COCC(=O)N1CCC(Oc2ccc(C(=O)NC3Cc4ccccc4C3)cc2)CC1,-3.57
6,Cc1ccc(-n2cc(CN3CCCN(C=O)CC3)c(-c3ccc(F)cc3)n2)cc1,-18.7
7,CCc1c(C)sc2nc3c(C(=O)N4CCOCC4)cc(C(=O)c4ccccc4O)cn3c(=O)c12,-10.7
8,Cc1ccc(NC(=O)CN2CCc3ccccc3C2)cc1,-30.3
9,COc1ccccc1NC(=O)C1CCN(S(=O)(=O)c2cccs2)CC1,-7.13
10,OCC1(CCOc2ccccc2)CCN(CC2=Cc3cc(Cl)ccc3OC2)CC1,-21.9
11,Cc1sc2nnn(CC(=O)N3CCN(C(=O)c4ccco4)CC3)c(=O)c2c1C,-32.4
12,O=C(Nc1ccccc1OC(F)F)c1ccc(Br)o1,-20.9
13,CCOc1ccccc1CN1CCN(Cc2cn(C)nc2-c2ccccc2)CC1CCO (stereo not shown),-65.6
14,CCOC(=O)C(C)Oc1ccc2c(C)cc(=O)oc2c1C(C)=O (stereo not shown),-13.8
15,O=C(Nc1ccnn1C1CCN(Cc2c[nH]c3ccccc23)CC1)c1ccccc1,-44.7
16,Cc1c(NC(=O)CSc2nccn2C)c(=O)n(-c2ccccc2)n1C,10.9
17,Clc1ccc(CSc2nncn2-c2ccccn2)cc1,-28.7
18,COc1ccc(-n2cc(CNC3CCOCC3)c(-c3cccc(F)c3)n2)cc1,-48.2
19,COc1ccc2cc3cc(C(=O)NCCCN4CCOCC4)oc3nc2c1,-5.55
20,O=C(COC(=O)c1cc(S(=O)(=O)N2CCCCC2)ccc1N1CCOCC1)NCCc1ccc(F)cc1,-25.5
21,CN(Cc1ccc(F)cc1)C(=O)c1cccc(NS(=O)(=O)c2ccccc2)c1,-13.4
22,CCOc1ccc(N(CC)C(=O)Cc2c(C(=O)O)n(C)c3ccccc23)cc1,16.8

row,Compound,"hERG current change (%, negative = inhibition) at 10uM [%]"
1,O=C(NCc1ccccc1)c1ccc(CS(=O)Cc2ccc(Cl)cc2)o1 (stereo not shown),-62.5
2,CCCCn1c(N)c(N(CC(C)C)C(=O)CN2C(=O)c3ccccc3C2=O)c(=O)[nH]c1=O,-7.79
3,CCOc1cc(/C=N/NC(=O)c2ccc(N(C)S(=O)(=O)c3ccccc3)cc2)ccc1OC,-33
4,COc1ccc(NC(=O)N[C@@H](CCSC)C(=O)O)cc1OC,-0.994
5,COc1ccc(-c2oc3ncn(CCN4CCOCC4)c(=N)c3c2-c2ccc(OC)cc2)cc1,-70.3
6,CC(C)(C)c1ccc(/C=C/C(=O)NC2=NCCS2)cc1,10.5
7,CCOc1ccc(/C=N/OCC(=O)NCc2ccco2)cc1,-12.9
8,COc1ccc(C2C(C#N)=C(N)Oc3n[nH]c(C)c32)cc1Cn1nnc2ccccc21 (stereo not shown),-8.03
9,O=C(Nc1ccccc1)c1cc2ccccc2o1,-7.55
10,Cc1cccc(-c2nc(CN3CCCC(C(=O)NC4CCC(C)CC4)C3)c(C)o2)c1 (stereo not shown),-68.4
11,COc1cc2c(cc1OC)C(CC(=O)O)N(C(=O)CC1CCCC1)CC2 (stereo not shown),20.6
12,CCOC(=O)C1CCCN(CCC(=O)Nc2cccc(C)c2)C1.Cl (stereo not shown),-24.5
13,Cc1oc(-c2ccc(Cl)cc2)nc1CN1CCCC(C(=O)N2CCOCC2)C1 (stereo not shown),-53.8
14,CCCCn1nc(NC(=O)COC)c2cc3cc(OC)ccc3nc21,-53.2
15,CCc1ccc2c(c1)C(c1cccs1)=NNC(c1cccnc1)=N2,-48.6
16,Cc1ccc2oc3nc(C)c(C(=O)Nc4cccc(C(F)(F)F)c4)cc3c(=O)c2c1,6.48
17,COc1cccc(NC(=O)c2cnc[nH]2)c1,25.1
18,Nc1c(C(=O)CSc2nccn2-c2ccc(Cl)cc2)c(=O)[nH]c(=O)n1C1CC1,17.5
19,COc1ccc(C2SCC(C(=O)NCc3ccc(F)cc3)N2C(C)=O)cc1 (stereo not shown),-20.2
20,O=c1c2ccccc2nc(-c2ccco2)n1/N=C/c1ccco1,13.1
21,COc1ccc(N2CCN(C(=O)C3CC(=O)N(c4ccc(C)cc4)C3)CC2)cc1 (stereo not shown),-35.1
22,COC(=O)c1nc2ccccn2c1F,13.2

# — paper PMC4336329 (PLoS ONE, 2015)
